LEDGF integ inh = blockers of LEDGF/p75-dependent integrase strand transfer – biochemical, TR-FRET, high throughput, primary screen. HIV-1 integrase (with human LEDGF/p75). TR-FRET IN-LEDGF/p75 DNA integration, Eu/Cy5. inhibition, % at 3.7 µM. hit rate 0.64% among 370,000. AID 743269, 2014;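 active means inhibition above the screen-wide mean plus 3 SD, cut at about 13% in these data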;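 further: signal is the Cy5 over europium emission ratio at 671 and 618 nm; 0% = plate median of compound wells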
MBD2 inh = inhibitors of MBD2 binding to methylated DNA, primary screen, biochemical, TR-FRET, DNA-binding domain, human | MBD2 binding to methylated oligonucleotide | Methyl-CpG-binding domain protein 2 (Homo sapiens), Q9UBB5 | hit rate 0.31% among 370,000 | AID 686964, 2013 | inhibition, % at 4.4 µM; in the data active means inhibition above about 13%
ABHD5 PLIN5 PPI = ABHD5-PLIN5 interaction inhibitors, primary screen, cell lysate, split luciferase complementation, luminescence | inhibition, % at 4 µM | AID 602281, 2012 | Split G. princeps luciferase complementation, 4 h | hit rate 0.78% among 360,000;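 active means inhibition above the mean inhibition across every tested compound plus 3 SD, cut at about 22% in these data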;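 further: 0% = DMSO only wells and the 100% control is not disclosed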
Target sequence (Q00G26 whole entry, looked up): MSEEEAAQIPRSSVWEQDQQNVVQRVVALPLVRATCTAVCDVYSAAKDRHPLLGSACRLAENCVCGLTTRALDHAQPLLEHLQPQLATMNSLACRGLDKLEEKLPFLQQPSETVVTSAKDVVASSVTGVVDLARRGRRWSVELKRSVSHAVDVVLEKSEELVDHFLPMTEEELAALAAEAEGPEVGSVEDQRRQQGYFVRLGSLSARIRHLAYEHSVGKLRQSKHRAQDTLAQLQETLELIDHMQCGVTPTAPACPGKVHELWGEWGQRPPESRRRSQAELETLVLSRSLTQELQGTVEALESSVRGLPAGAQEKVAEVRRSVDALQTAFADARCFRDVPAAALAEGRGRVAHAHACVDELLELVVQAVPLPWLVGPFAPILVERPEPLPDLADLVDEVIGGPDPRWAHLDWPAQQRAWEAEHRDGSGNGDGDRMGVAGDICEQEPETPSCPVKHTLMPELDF
Target sequence (Q8WTS1 whole entry, looked up): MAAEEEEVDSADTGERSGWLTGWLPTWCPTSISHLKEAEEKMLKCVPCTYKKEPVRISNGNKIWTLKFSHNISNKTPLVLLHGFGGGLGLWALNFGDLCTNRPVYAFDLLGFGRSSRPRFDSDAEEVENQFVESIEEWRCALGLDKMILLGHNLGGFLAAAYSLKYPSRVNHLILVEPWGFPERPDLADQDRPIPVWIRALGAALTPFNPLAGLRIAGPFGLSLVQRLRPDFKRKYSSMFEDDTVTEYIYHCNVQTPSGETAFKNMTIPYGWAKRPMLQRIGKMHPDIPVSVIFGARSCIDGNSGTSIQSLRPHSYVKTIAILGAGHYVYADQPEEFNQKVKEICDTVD
rCAG binder = binders of r(CAG) RNA repeats, primary screen, biochemical, fluorescence; r(CAG) RNA repeat, TO-PRO-1 dye displacement fluorescence; inhibition, % at 3 µM; hit rate 1.3% among 370,000; AID 651821, 2012;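 active means inhibition above the plate cutoff, the mean of all test compounds on that plate plus 3 SD, cut at about 35% in these data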;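 further: 0% = DMSO alone and 100% = 100 µM mitoxantrone as full dye displacement; higher means more dye released from RNA so lower well fluorescence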
PRMT1 inh = PRMT1 methyltransferase inhibitors, primary screen, biochemical, fluorescence polarization; hit rate 1.3% among 370,000; inhibition, % at 2.79 µM; Protein arginine N-methyltransferase 1 (Homo sapiens), Q99873; recombinant PRMT1, activity-based probe fluorescence polarization;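 active means inhibition above about 21% made by adding two undisclosed values, limit read from the data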
UHRF1 binding = UHRF1 methylated DNA binding inhibitors, primary screen, counter-screen for MBD2 inhibitor project, biochemical, TR-FRET, human UHRF1, single concentration | E3 ubiquitin-protein ligase UHRF1 (Homo sapiens), Q96T88 | UHRF1 binding to methylated oligo | inhibition, % at 4.4 µM | hit rate 0.75% among 370,000; in the data active means inhibition above about 21%;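 further: UHRF1 SRA domain binding a hemimethylated CpG hairpin DNA probe; 0% = median of test compound wells and 100% = reference inhibitor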
rCAG binder conf = small molecules binding CAG repeat RNA – biochemical, fluorescence, confirmation | shares compounds with rCAG binder | r(CAG) RNA repeat, TO-PRO-1 dye displacement fluorescence | inhibition, % at 3 µM | hit rate 70% among 4,300;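 active means inhibition above a per-plate cutoff, the mean inhibition of sample wells plus 3 SD, cut at about 35% in these data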;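 further: loss of TO-PRO-1 fluorescence as compound displaces dye from 1x1 AA loop RNA; 0% = DMSO only wells and 100% = 100 µM mitoxantrone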
DNA CAG counter = displacement of TO-PRO-1 from CAG DNA duplex, counter-screen for rCAG RNA repeat binder project, biochemical, fluorescence, TO-PRO-1 dye, d(CAG) DNA oligo; shares compounds with rCAG binder; d(CAG) DNA oligo TO-PRO-1 dye displacement; inhibition, % at 3 µM; hit rate 94% among 4,300;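 active means inhibition above its plate's cutoff, the mean test-well inhibition plus 3 SD, cut at about 4.8% in these data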;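 further: 0% = DNA dye mix with DMSO and 100% = 100 µM mitoxantrone; hits displace the dye from DNA and so lower well fluorescence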
An asterisk follows results filed as active; nt = no result shown. Rows were chosen to be rich in hits. Some 4.1% of all compounds tested hit in one or more screens of this group.

SMILES | LEDGF integ inh | MBD2 inh | ABHD5 PLIN5 PPI | rCAG binder | PRMT1 inh | UHRF1 binding | rCAG binder conf | DNA CAG counter
COc1ccc(/C=C2/SC(=S)N(c3ccc(S(=O)(=O)Nc4nccs4)cc3)C2=O)cc1 | 2 | 0 | -15 | 73* | 11 | 3 | 77* | 44*
O=C(O)c1cccc(N2C(=O)/C(=C/c3ccc(SCc4ccc(Cl)cc4)o3)SC2=S)c1 | 60* | 40* | -14 | 67* | 57* | 89* | 88* | 61*
Cc1cccc(NC(=O)CN2C(=O)S/C(=C\c3ccc(O)c([N+](=O)[O-])c3)C2=O)c1 | 4 | -6 | 1 | 83* | 5 | 1 | 57* | 20*
CCc1ccc(N=C2NC(=O)/C(=C/c3cc(OC)c(O)c(OC)c3)S2)cc1 | 0 | 3 | -2 | 42* | 0 | 5 | 40* | 16*
Cc1ccccc1C(=O)n1ccc2ccc(-c3ccc4ccn(Cc5ccc(C#N)cc5)c4c3)cc21 | -5 | -3 | nt | 12 | 0 | 0 | nt | nt
O=C(O)C1CCN(C(=O)c2ccccc2N2C(=O)[C@@H]3Cc4c([nH]c5ccccc45)C(c4cccc(Cl)c4)N3C2=O)CC1 (some centres not stated) | 5 | 0 | -12 | 38* | 1 | -3 | 47* | 14*
COC(=O)[C@]1(C#N)CC(=O)N(C(C)C)[C@@H]1c1ccccc1 | 4 | 7 | nt | -1 | -8 | -2 | nt | nt
NC1=NC(=O)/C(=C/c2cn(Cc3ccccc3)c3ccccc23)S1 | 0 | -2 | 0 | 44* | 2 | -1 | 18 | 11*
CCCCN(C)C(=O)CSc1nnc(-c2cc(OC)c(OC)c(OC)c2)o1 | 2 | 0 | nt | 3 | -1 | -13 | nt | nt
CCCC(=O)Nc1sc(-c2ccccc2)c(-c2ccccc2)c1C(=O)O | -4 | 7 | 1 | 41* | 2 | 3 | 26 | 4
COc1ccc2c(c1)CCCN2C(=O)C1CCCN(S(=O)(=O)c2ccc(C(C)(C)C)cc2)C1 (configuration not stated) | -2 | 2 | nt | 8 | 5 | 0 | nt | nt
C[C@@H]1CCCCO[C@H](CN(C)Cc2ccc(C(=O)O)cc2)[C@H](C)CN([C@@H](C)CO)C(=O)c2cc(NC(=O)Nc3ccc(C(F)(F)F)cc3)ccc2O1 | -1 | 10 | 0 | 50* | 7 | 4 | 53* | 15*
N=C1/C(=C\c2ccc(SCc3ccccc3)o2)C(=O)N=C2SC(CC(=O)N3CCOCC3)=NN12 | -3 | -2 | 5 | 71* | 2 | 0 | 68* | 30*
O=C(NCCc1ccccc1)OCc1cn(Cc2ccc(Cl)cc2)nn1 | -1 | -1 | nt | -1 | 2 | -1 | nt | nt
Clc1cccc(-c2nc3ccc(Br)cn3c2Cc2ccccc2)c1 | 0 | 2 | -12 | 50* | 0 | 9 | 13 | 4
CCOC(=O)C(=O)Nc1nccs1 | -1 | -3 | -2 | 6 | 0 | 0 | nt | nt
O=C(Cn1nnc(-c2ccc(N3CCOCC3)cc2)n1)c1ccc(F)cc1 | -4 | 4 | nt | 9 | 3 | 6 | nt | nt
Cc1ccc(NC(=O)C2CC3CCC2C3)c(C)c1 (configuration not stated) | -3 | 5 | nt | nt | 4 | 0 | nt | nt
CSc1ccc(/C=C/C(=O)c2ccc(NC(=O)Cc3ccccc3)cc2)cc1 | 3 | -1 | 2 | 12 | 0 | -3 | nt | nt
COc1ccc(C(=O)N/C(=C\c2ccccc2)C(=O)Nc2ccc(C(=O)O)cc2)cc1 | 2 | 1 | 4 | 9 | -1 | -3 | nt | nt
O=C(CSc1nnnn1-c1cccc2ccccc12)NC(C(=O)O)(c1ccccc1)c1ccccc1 | 6 | 2 | 3 | 46* | -1 | -2 | 36* | 10*
NC(=O)c1ccccc1N/C=C/C(=O)c1ccco1 | -1 | -5 | -4 | 4 | 3 | -4 | nt | nt
O=C(O)c1ccc(Cl)cc1NC(=O)C1CCN(S(=O)(=O)c2cccs2)CC1 | 2 | 2 | -7 | 39* | -1 | -1 | 41* | 10*
COC(=O)c1cccc(Cn2ccc3ccc(-c4ccc5ccn(C(=O)c6ccccc6OC)c5c4)cc32)c1 | 5 | -2 | nt | 13 | -6 | -1 | nt | nt
CCOC(=O)[C@@]12CCC3=C1N(CCC3)C(=O)[C@H](CC(=O)NCc1ccc(OC)c(OC)c1)C2 | -2 | 10 | nt | 2 | 5 | 4 | nt | nt
SMILES | LEDGF integ inh | MBD2 inh | ABHD5 PLIN5 PPI | rCAG binder | PRMT1 inh | UHRF1 binding | rCAG binder conf | DNA CAG counter
Cc1cc2nc(-c3ccc(SCc4ccccc4C#N)nc3)[nH]c2cc1C | 1 | -3 | -9 | 12 | 9 | -2 | nt | nt
COc1cc(NS(=O)(=O)c2ccc(NC(=S)NC(=O)/C=C/c3ccc(F)cc3)cc2)ncn1 | -4 | -7 | -2 | 3 | 4 | -2 | nt | nt
N#Cc1c(-c2ccc(Cl)cc2)nc2n(c1=O)CCCS2 | -2 | 5 | 3 | 8 | 2 | -3 | nt | nt
Cc1ccc(C)c(Sc2ccc(S(=O)(=O)Nc3ccc(C(=O)O)cc3)cc2)c1 | 7 | -4 | 19 | 38* | -2 | 3 | 41* | 11*
CCCC[C@@H]1C(=O)N2N=C(c3ccccc3)c3ccccc3[C@H]2N2N=C(c3ccccc3)c3ccccc3[C@@H]12 | 6 | -1 | nt | 9 | -2 | 4 | nt | nt
Cc1ccc(-n2c(SCC(=O)O)nc3c(sc(=S)n3-c3ccc(C)c(C)c3)c2=O)cc1 | 1 | -3 | -22 | 51* | 3 | 0 | 42* | 14*
Cc1cc2nc(-c3ccc(F)cc3)c(Cc3cccc(Cl)c3)n2c(C)c1Br | -5 | 4 | 13 | 61* | 3 | 3 | 29 | 8.4*
Cc1nc2ccc(NC(=O)c3cc([N+](=O)[O-])cc([N+](=O)[O-])c3Cl)cc2s1 | 0 | 2 | 56* | 94* | 15 | -9 | 55* | 22*
CCOC(=O)c1c(C)n(S(=O)(=O)c2ccc(C)cc2)c2ccc(O)c(C(=O)O)c12 | 1 | -4 | 0 | 66* | -4 | -5 | 64* | 27*

Screens as filed in PubChem.
